Compound activity from PubChem BioAssay.
This is one part of a sample in which hits are shown more often than they occur.
AmpC no deterg: AmpC beta-lactamase inhibition without detergent; 330,000 tested, 0.52% active; P00811; AmpC nitrocefin hydrolysis, absorbance 480 nm, 0.0001% Triton; Potency, µM (titrated, usually from 57.1 µM), hits mostly inhibitors; note: nearly all actives have a fitted effect of over 20% in size
Target sequence (P00811 whole entry, looked up): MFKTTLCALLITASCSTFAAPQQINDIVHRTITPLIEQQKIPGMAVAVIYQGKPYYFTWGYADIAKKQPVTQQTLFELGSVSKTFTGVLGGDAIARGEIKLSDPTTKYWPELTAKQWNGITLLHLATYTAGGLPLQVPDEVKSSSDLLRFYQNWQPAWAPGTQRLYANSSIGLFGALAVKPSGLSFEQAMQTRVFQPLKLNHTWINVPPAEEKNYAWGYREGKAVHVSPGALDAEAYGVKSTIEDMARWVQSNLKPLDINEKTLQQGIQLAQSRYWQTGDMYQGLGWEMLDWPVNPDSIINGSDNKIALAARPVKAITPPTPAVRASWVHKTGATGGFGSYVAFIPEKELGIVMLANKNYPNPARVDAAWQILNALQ
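AmpC (5.3 nM in the dispensed reagent) in 20 mM phosphate pH 7.0 with 0.01% (detergent screen) or 0.0001% Triton X-100 was preincubated with compounds for 15 min at room temperature. Nitrocefin was then added from an 800 uM solution, and hydrolysis was followed at 480 nm.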
Shiga toxin inh: Shiga toxin inhibition. 290,000 tested, 9.2% active. inhibition, % at 38.7 µM. AID 2315. Vero cells, Shiga toxin protein synthesis inhibition reporter; in the data active = inhibition mostly above about 28%, no sharp cut-off; inactive = mostly below about 43%
SARS PLpro yeast: blocks SARS-CoV papain-like protease in a yeast assay | AID 485353 | 330,000 tested, 0.19% active | S. cerevisiae expressing SARS-CoV PLpro, growth rescue | Potency, µM (series often up to 32.9 µM), hits mostly activators; calls by dose curve; note: nearly all actives have a fitted effect of over 55% in size
AMA1-RON2 inh: disrupts binding of P. falciparum AMA1 to RON2; AlphaScreen AMA1-biotinylated RON2 peptide binding; Potency, µM (doses to about 58.2 µM), most hits filed as inhibitors; 360,000 tested, 0.2% active; note: nearly all actives have a fitted effect of over 45% in size
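AMA1 (3D7) with his tag at 25 nM final met compounds first, then biotinylated RON2 peptide at 25 nM; detection used donor plus acceptor beads, 10 µg/mL apiece, read by AlphaScreen after 30 min at room temperature.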
AmpC inh detg: AmpC beta-lactamase inhibition with detergent present. P00811. AmpC hydrolysis of nitrocefin, absorbance 480 nm, 0.01% Triton. Potency, µM (doses to about 114 µM), usual class: inhibitors. 370,000 tested, 0.041% active; note: nearly all actives have a fitted effect of over 25% in size
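20 mM phosphate pH 7.0 + 0.01% (detergent screen) or 0.0001% Triton X-100; 5.3 nM AmpC reagent; cpd preinc 15 min RT; nitrocefin (800 uM stock) to start; A480 q20 s × 4 min; Activity was normalised to no-enzyme and no-compound control wells.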
CHX counter: counter-screen for Shiga toxin inhibitors: cycloheximide protein synthesis inhibition. 300,000 tested, 12% active. max response, %. cell reporter, cycloheximide protein synthesis inhibition counterscreen. AID 2314; in the data active = max response mostly above about 13%, no sharp cut-off; inactive = mostly below about 14%; note: read at 38.3 µM for the half of the compounds with a filed dose
Large screens that a line does not name were inactive. Unless noted, calls come from the whole dose curve; as a rule, active = well fitted curve in the direction sought with a large enough effect; inconclusive = small, poorly fitted or top-dose-only effect, or another doubt; inactive = no such curve, though single readings can be large; an effect the other way counts as inactive or inconclusive.

COc1cc(Cl)ccc1OCc1cc(C(=O)N(C)C2CCOC2)no1 (stereo not given)	Shiga toxin inh 59.7, CHX counter 37.0
O=C(Cc1ccc(Br)cc1)Nc1ccc(Cl)cc1	CHX counter 25.1
Cc1onc(-c2ccccc2Cl)c1C(=O)OCC(=O)c1ccc[nH]1	none (no result: Shiga toxin inh, CHX counter)
CC(C)(C)c1ccc(OCCON2C(=O)CCC2=O)c(Cl)c1	Shiga toxin inh 63, CHX counter 39
O=C1Nc2ccccc2N(C(=O)c2ccc3ccccc3c2)C1c1nc2ccccc2[nH]1 (stereo not given)	none (no result: AmpC no deterg, Shiga toxin inh, SARS PLpro yeast, AmpC inh detg, CHX counter)
COc1ccc(C(=O)NCC(=O)NCc2ccc3c(c2)OCO3)cc1[N+](=O)[O-]	none (no result: AmpC no deterg, Shiga toxin inh, SARS PLpro yeast, AmpC inh detg, CHX counter)
COc1ccc(C2C3=C(CCCC3=O)Nc3ccc4ncccc4c32)cc1OC (stereo not given)	CHX counter 35
CCc1cc2cc(C(=O)N3CCN(c4ccccc4)CC3)sc2s1	none
CCCOc1ccc(N2C(=O)CC(N(Cc3ccc(OC)cc3)C(=S)Nc3ccccc3)C2=O)cc1 (stereo not given)	AMA1-RON2 inh inconclusive, CHX counter 25.3
C=CCOc1ccc(C(c2c(C(=O)O)[nH]c3ccccc23)c2c(C(=O)O)[nH]c3ccccc23)cc1	AmpC no deterg 22µM
C=CCOC(=O)C(=O)/C=C/c1ccc2c(c1)Cc1ccccc1-2	CHX counter 14
Cc1cc(C(=O)OCC(=O)N2CCOCC2)c(C)n1-c1ccccc1	none (no result: Shiga toxin inh, AmpC inh detg, CHX counter)
O=c1n(Cc2ccc(F)cc2)nc2n1-c1cc(Cl)ccc1OC2	none (no result: AmpC no deterg, Shiga toxin inh, SARS PLpro yeast, AMA1-RON2 inh, CHX counter)
O=C(Nn1cnc2ccccc2c1=O)c1ccc([N+](=O)[O-])cc1	none
CCC(=O)Nc1ccc2oc(-c3cccnc3)nc2c1	Shiga toxin inh 48, CHX counter 35
CCOc1ccc(NC(=O)CC(NC(C)=O)c2ccccc2)cc1S(=O)(=O)N1CCCC1 (stereo not given)	none (no result: Shiga toxin inh, CHX counter)
O=C(Nc1ccc(S(=O)(=O)N2CCCC2)cc1)c1cccc(OC(F)F)c1	AmpC no deterg 32µM, SARS PLpro yeast inconclusive (no result: Shiga toxin inh, CHX counter)
COc1cccc(CN2CC(C(=O)NCCOc3ccccc3)CCC2=O)c1 (stereo not given)	SARS PLpro yeast inconclusive, CHX counter 19.5
O=C(NC(Nc1ccccn1)C(Cl)(Cl)Cl)c1ccccc1 (stereo not given)	none
O=[N+]([O-])c1cccc(C2Nc3cccc4cccc(c34)N2)c1	none
Cc1cccc(OCC(=O)N2CCN(C(=O)Cc3ccccc3)CC2)c1	none
CN(C)C(=O)c1ccc(-n2cnc3ccccc3c2=O)cc1	none
O=C(O)c1cc(N/N=C/c2ccc(-c3ccc(F)cc3)o2)ccc1Cl	Shiga toxin inh 152, AmpC inh detg inconclusive, CHX counter 46
COc1cc(NS(=O)(=O)c2cc(C(=O)N3CCN(C(C)=O)CC3)ccc2OC)cc(OC)c1	none
CCOc1ccc(N2CC(=O)N(c3ccc(OCC)cc3)CC2=O)cc1	none
O=c1oc2ccccc2cc1-c1cn2cc(Cc3ccc(F)cc3)sc2n1	none (no result: AmpC no deterg, Shiga toxin inh, SARS PLpro yeast, AMA1-RON2 inh, CHX counter)
Cc1ccccc1Cn1nnc(C(=O)Nc2cccc(C)c2C)c1N	CHX counter 30
Cn1c(N)c(C(=O)COC(=O)/C=C/c2cccc(Br)c2)c(=O)n(C)c1=O	none (no result: Shiga toxin inh, CHX counter)
Cc1cc(Nc2ccc3c(c2)OCCO3)c2cc(Cl)ccc2n1	Shiga toxin inh 79, CHX counter 68
CCc1ccc(N2C(=O)NC(=O)/C(=C\C=C\c3ccco3)C2=O)cc1	AmpC no deterg inconclusive, CHX counter 21.9
O=C(NCc1ccccn1)Nc1ccccc1F	Shiga toxin inh 49, AmpC inh detg inconclusive, CHX counter 21
O=C(CSc1nc2ccccc2[nH]1)c1ccccc1F	Shiga toxin inh 92, CHX counter 40
c1cncc(CSc2nnc3ccc(-c4cccs4)nn23)c1	none
O=C(O)c1ccc(N=Nc2c(O)ccc3ncccc23)cc1	AMA1-RON2 inh 6.3µM, CHX counter 22
COc1ccc(-c2nnc(-c3ccc(C)cc3)o2)cc1	Shiga toxin inh 82, CHX counter 19
CCN(C(=O)CSc1nc2ccccc2n1Cc1ccccc1C#N)c1ccccc1	none (no result: AmpC no deterg, Shiga toxin inh, SARS PLpro yeast, AMA1-RON2 inh, CHX counter)
CC1CN(C(c2cccs2)c2sc3ncnn3c2O)CC(C)O1 (stereo not given)	none
COc1ccc(-c2noc(-c3ccc(Cl)cc3[N+](=O)[O-])n2)cc1OC	AmpC inh detg inconclusive, CHX counter 16
Cc1[nH]n(-c2ccccc2)c(=O)c1C=NCC1CCCO1 (stereo not given)	Shiga toxin inh 49, CHX counter 23
COc1ccc(NC(=S)N/N=C/c2cccn2Cc2ccc(F)cc2)cc1	Shiga toxin inh 46
O=C(Cn1cnc2c(oc3ccccc32)c1=O)c1ccccc1	Shiga toxin inh 53, CHX counter 54
CN(C)c1ccc(/C=N\NC(=O)c2cccc3cc[nH]c23)cc1	Shiga toxin inh 56, CHX counter 32
Cc1ccc(OCCSCc2nc3ccccc3[nH]2)cc1	none
COc1ccccc1/C=C/C=C1\Oc2c(ccc(O)c2CN(C)C)C1=O	CHX counter 13
O=C(c1ccccc1)c1nn(-c2ccc(Cl)cc2)c(=O)cc1C(F)(F)F	Shiga toxin inh 33, CHX counter 13
C/C(CC(=O)Nc1ccc(Cl)cc1Cl)=N\NC(=O)c1cnccn1	Shiga toxin inh 59, CHX counter 32
CCn1nc(C)c(/C=C2\CCCC3=C2OC(N)=C(C#N)C3c2c(C)nn(CC)c2C)c1C (stereo not given)	none (no result: AMA1-RON2 inh)
Cc1ccc(-c2noc(CN3CCOCC3)n2)cc1	Shiga toxin inh 76, CHX counter 39
CC1SCC(NC(=O)c2ccc(Cl)cc2)CS1 (stereo not given)	Shiga toxin inh 48.8, CHX counter 28.9
CC(=O)Nc1ccccc1/C=C/c1ccc2c(C)ccc(O)c2n1	CHX counter 17
CN1CCc2c(sc3c2C(=O)NC(c2ccccn2)N3)C1 (stereo not given)	CHX counter 21
COc1ccc(/C=C/C(=O)NC(=S)NNC(=O)[C@H]2C[C@@H]2c2ccccc2)cc1OC	AmpC no deterg 7.1µM
Cc1cc(F)ccc1C(O)c1ncc(-c2ccc(Cl)cc2)[nH]1 (stereo not given)	none (no result: AmpC no deterg, Shiga toxin inh, SARS PLpro yeast, AmpC inh detg, CHX counter)
O=C(CCC1CCCCC1)NCc1ccncc1	AmpC inh detg inconclusive
Clc1ncnc2c1oc1ccccc12	AmpC no deterg 0.282µM, Shiga toxin inh active, CHX counter 36.7
O=c1cc(CSc2nnc(NC3CCCCC3)s2)nc2sccn12	none
Cc1[nH]c(=O)[nH]c(=O)c1/C=N/NC(=O)CCNC(=O)OC(C)(C)C	CHX counter 18
COc1ccc(C(c2sc3ncnn3c2O)N2CC(C)OC(C)C2)cc1OC (stereo not given)	CHX counter 17
CC(=O)Nc1ccc(S(=O)(=O)N2CCN(CCc3ccccc3)CC2)cc1	none
